Bioassay records (PubChem)
In the library only some 4.8% were active in any assay of this set; here they are far more common.
DAX1 inh-1 – NR0B1 (DAX1) inhibition | P51843 | HEK293 Gal4-DAX1 luciferase reporter, luminescence | inhibition, % at 6.75 µM | 0.99% of 340,000 active;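 active = inhibition above the mean over all tested compounds plus 3 SD, cut at about 4.2% in these data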;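 note: 0% = DAX1-transfected cells with DMSO and 100% = empty-vector control cells with DMSO; inhibition shows as a rise in luminescence from relieved DAX1 repression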
Target sequence (P51843 207-470 limits assumed): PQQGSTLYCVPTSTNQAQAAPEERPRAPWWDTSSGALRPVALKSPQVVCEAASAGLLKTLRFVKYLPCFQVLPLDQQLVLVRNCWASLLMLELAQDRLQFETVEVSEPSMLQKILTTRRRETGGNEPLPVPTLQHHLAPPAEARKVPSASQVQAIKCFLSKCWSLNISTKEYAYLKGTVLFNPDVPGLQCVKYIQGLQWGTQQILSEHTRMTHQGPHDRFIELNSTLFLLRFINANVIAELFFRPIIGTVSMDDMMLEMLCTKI
SMARCA2 activ – SMARCA2 function activation, primary screen | MG213 cells, MMTV-luciferase reporter, dexamethasone, overnight | activation, % at 9.1 µM | 1% of 370,000 active | AID 652017; in the data active = activation above about 7.8%;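 note: 0% = vehicle wells and 100% = reference activator wells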
hcDAF12 agonist – activators of H. contortus DAF-12 nuclear receptor | HEK293 hcDAF-12 lit1-tk-luc reporter, luminescence; 0% DMSO, 100% Δ7-dafachronic acid | activation, % at 6.8 µM | 1.4% of 370,000 active;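 active = activation above the mean of all tested compounds plus 3 SD, cut at about 5.5% in these data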;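 note: 100% = response to 3 µM Δ7-dafachronic acid high control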
ssDAF-12 act – activators of S. stercoralis DAF-12 nuclear receptor | 1% of 370,000 active | HEK293 ssDAF-12/GRIP1 lit1-tk-luc reporter, luminescence; % of 3 µM dafachronic acid response | AID 652126 | activation, % at 6.8 µM;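 active = activation above the mean over all tested compounds plus 3 SD, cut at about 0.9% in these data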;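 note: 0% = DMSO-only wells and 100% = 3 µM delta7-dafachronic acid wells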
DAX1 inh-2 – blocks DAX1 repression of SF-1 activated StAR promoter. HEK293T StAR-luciferase reporter, SF-1/DAX-1 repression relief. AID 652010. inhibition, % at 6.8 µM. 1.1% of 370,000 active;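 active = inhibition above the mean over all tested compounds plus 3 SD, cut at about 3.6% in these data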;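 note: 0% = DAX-1 cells with DMSO and 100% = cells lacking DAX-1 with DMSO; higher inhibition means more luminescence from relief of DAX-1 repression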
hgDAF-12 ag – hgDAF-12 agonism, primary luciferase screen; HEK293 GAL4-hgDAF12 UAS-luciferase reporter, agonist luminescence; normalized to butyrate control; activation, % at 6.8 µM; 1.8% of 370,000 active; AID 687014;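 active = activation above a cutoff set at the mean of all screened compounds plus 3 SD, cut at about 10% in these data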;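 note: 0% = DMSO wells and 100% = sodium butyrate wells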
DAX1 inh confirm – NR0B1 (human) inhibition, confirmation; HEK293T StAR-promoter luciferase reporter, SF-1/DAX-1 repression; inhibition, % at 6.8 µM; AID 652134; 87% of 2,400 active; shares compounds with DAX1 inh-2;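 active = inhibition above the average of every tested compound plus 3 SD, cut at about 3.8% in these data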;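 note: 0% = DAX-1 cells with DMSO and 100% = no DAX-1 control cells with DMSO; active compounds raise luminescence by relieving repression of the StAR reporter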
Target sequence (P51843 whole entry, looked up): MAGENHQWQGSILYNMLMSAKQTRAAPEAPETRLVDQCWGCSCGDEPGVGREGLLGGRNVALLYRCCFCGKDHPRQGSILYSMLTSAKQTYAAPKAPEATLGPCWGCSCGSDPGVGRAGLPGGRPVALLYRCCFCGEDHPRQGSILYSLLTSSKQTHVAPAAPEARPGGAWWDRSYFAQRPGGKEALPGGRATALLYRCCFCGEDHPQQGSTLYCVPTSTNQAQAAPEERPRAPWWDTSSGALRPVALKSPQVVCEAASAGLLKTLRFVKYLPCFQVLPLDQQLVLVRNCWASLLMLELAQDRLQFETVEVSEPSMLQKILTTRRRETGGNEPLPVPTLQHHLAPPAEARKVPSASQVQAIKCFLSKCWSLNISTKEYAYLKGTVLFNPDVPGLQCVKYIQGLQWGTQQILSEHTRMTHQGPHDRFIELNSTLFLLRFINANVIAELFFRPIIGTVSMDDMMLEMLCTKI
SF1 mutant ctr – nonselective inhibitor or artifact in SF-1 mutant DAX1 counter-screen. HEK293 StAR-luciferase, SF-1 AF2 mutant, luminescence. shares compounds with DAX1 inh-2. inhibition, % at 6.8 µM. 78% of 2,400 active;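 active = inhibition above the mean of all tested compounds plus 3 SD, cut at about 3% in these data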;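 note: 0% = DAX-1 transfected cells with DMSO and 100% = cells without DAX-1 with DMSO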
SMARCA2 act conf – confirmation of SMARCA2 (BRM) function activators | shares compounds with SMARCA2 activ | MG213 cells, MMTV-luciferase with dexamethasone, luminescence, overnight; MG213 cells expressing E1A, Rb sequestered; DMSO wells 0%, reference activator 100% | activation, % at 9.1 µM | AID 652260 | 30% of 3,500 active;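 active = activation above its plate's cutoff, the mean activation of tested wells plus 3 SD, cut at about 7.9% in these data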
GAL4-VP16 Luc – GAL4-VP16 reporter activation counter-screen. shares compounds with SMARCA2 activ. HEK293 GAL4-VP16 pG5luc reporter, luciferase luminescence; scaled: DMSO wells 0%, SAHA wells 100%. activation, % at 9.1 µM. 41% of 3,500 active. AID 686939;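 active = activation above the solvent-only control well mean plus 3 SD, averaged across control plates, cut at about 5.2% in these data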
LXR ag – activates human LXR-beta, counter-screen for hcDAF-12 agonists; activation, % at 6.8 µM; HEK293 Gal4-LXR tk-luc reporter, luminescence, 24 h; normalized: DMSO 0%, positive control 100%; AID 743027; shares compounds with hcDAF12 agonist; 3,400 tested, under 10 active;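 active = mean percent activation of the reporter above a cutoff set as the average over tested compounds plus their standard deviation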
hcDAF12 ag – confirmation of H. contortus DAF-12 agonists | shares compounds with hcDAF12 agonist | HEK293 hcDAF-12 lit1-tk-luc reporter, luminescence; % of Δ7-dafachronic acid response | activation, % at 6.8 µM | 61% of 3,400 active | AID 743032;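 active = mean activation across triplicate tests above the threshold derived from the earlier primary screen, cut at about 5.5% in these data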;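 note: 0% = DMSO only wells and 100% = 3 µM Δ7-dafachronic acid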
* marks the source's active call; other numbers are inactive results; x = no result shown; ! = not confirmed by another sample.

SMILES | DAX1 inh-1 | SMARCA2 activ | hcDAF12 agonist | ssDAF-12 act | DAX1 inh-2 | hgDAF-12 ag | DAX1 inh confirm | SF1 mutant ctr | LXR ag | hcDAF12 ag | others
CC(C)CCNc1ncnc2c1cnn2Cc1ccccc1Cl | -2.0 | -4.4 | -2.8 | -1.3 | -0.9 | -0.7 | x | x | x | x
COc1ccc(CCN2C(=O)c3ccccc3C2c2nnnn2C(C)C)cc1OC (configuration not stated) | x | -2.3 | -1.1 | -1.5 | 3.0 | -0.4 | x | x | x | x
COc1ccccc1NS(=O)(=O)c1ccc2oc(SC)nc2c1 | -0.8 | -2.7 | -2.6 | -1.7 | -0.1 | -3.6 | x | x | x | x
Cc1ccc(C2=NN(S(C)(=O)=O)C(c3ccc4c(c3)OCO4)C2)cc1 (configuration not stated) | 1.1 | 4.7 | 12.9* | 0.9* | 5.4* | 21.3* | 19.3* | 9.0* | 1.5 | 14.0*
CC(C)NC(=O)c1cccc(NC(=O)CC2SC(N3CCCCC3)=NC2=O)c1 (configuration not stated) | 0.9 | -3.1 | 0.7 | -0.1 | -0.9 | -1.5 | x | x | x | x
Cc1ccnc(N/N=C/c2ccccc2)n1 | 1.4 | 1.3 | 17.2* | 0.1 | 4.6* | 12.8* | 11.2* | 6.3* | 0.5 | 3.0
O=C(CNS(=O)(=O)c1c(Cl)cccc1Cl)OCC(=O)c1ccc[nH]1 | 0.2 | -2.9 | 0.2 | -1.6 | -0.4 | 1.9 | x | x | x | x
COc1ccccc1Cc1c(-c2ccccc2)nc2cc(C)c(Br)c(C)n12 | x | -0.7 | 5.0 | 0.5 | 0.5 | 7.1 | x | x | x | x
COc1cc(C)ccc1OCc1cc(C(=O)N2CCCCCC2)no1 | 0.0 | 0.8 | 1.4 | -0.3 | 1.6 | 1.8 | x | x | x | x
CC(/C=N/NC(=O)c1cccs1)=C\c1ccccc1 | 1.5 | 2.4 | 6.8* | 1.4* | 7.0* | 16.3* | 17.9* | 7.8* | 1.8 | 7.2*
O=C(Nc1ccc2c(c1)OCO2)c1cc(-c2ccccc2Cl)on1 | 1.4 | 3.7 | 1.8 | -1.2 | 0.7 | 7.3 | x | x | x | x
CC(OC(=O)COc1ccc(C#N)cc1)C(=O)c1ccccc1 (configuration not stated) | 0.6 | -3.8 | -1.1 | -1.5 | 1.0 | 0.8 | x | x | x | x
COc1ccc(OCc2cc(C(=O)N(C)CC3CCCCO3)no2)c(Cl)c1 (configuration not stated) | 1.3 | 1.9 | 0.9 | -0.3 | -0.2 | 2.0 | x | x | x | x
COCc1c(C(=O)Nc2ccc3nc(N4CCOCC4)sc3c2)oc2ccccc12 | -1.5 | -3.8 | -0.7 | -1.7 | -3.9 | -2.2 | x | x | x | x
CC(C)Cn1c(SCC(=O)N2CCCc3ccccc32)nc2ccccc2c1=O | x | -0.8 | 1.5 | 0.2 | 0.1 | -1.4 | x | x | x | x
Cc1cc(C(=O)CSc2nnc(N)s2)c(C)n1Cc1cccs1 | -3.6 | 6.7 | 6.7* | -0.1 | 6.2* | 8.0 | 15.6* | 2.2 | 0.8 | 4.5
c1ccc(-c2cn3c4c(sc3n2)CCCC4)cc1 | -2.9 | -0.9 | 8.5* | 0.2 | 6.2*! | 4.8 | 10.0* | 1.5 | 1.5 | 18.8*
C/C(=N\NC(=O)c1ccccc1)C1C2C=CC(C2)C1(C)C (configuration not stated) | 5.3* | 5.1 | 8.3* | 1.9* | 6.0* | 9.2 | 1.9 | 0.3 | 0.0 | 3.7
Cc1ccc(C(=O)Nc2ccc3c(c2)nc2n3CCSC2)cc1 | 0.1 | 3.6 | 7.0* | 0.4 | 4.6* | 9.9 | 13.0* | 7.5* | 1.1 | 4.1
O=C(O)c1ccc(N/N=C/c2cc3cc4c(cc3nc2Cl)OCCO4)cc1 | -5.1 | 8.4* | 11.7* | 2.9* | 7.3* | 24.2* | 25.3* | 9.6* | 3.1 | 20.5* | SMARCA2 act conf=7.7;GAL4-VP16 Luc=11.3*
O=C(Nc1ncccc1O)c1ccc2ccccc2c1 | -0.5 | 5.9 | 9.9* | -0.1 | 10.2* | 12.5* | 14.0* | 7.4* | 1.4 | 6.9*
CCOc1ccc(N/C=C/C(=O)c2ccccc2)c([N+](=O)[O-])c1 | -1.6 | 0.3 | 11.1* | 0.2 | 7.5* | 9.3 | 1.3 | -2.4 | 1.0 | 4.1
CCOC(=O)CSCc1nc(-c2ccc(Cl)cc2)oc1C | 1.3 | -5.9 | -0.1 | -1.9 | -1.1 | -3.6 | x | x | x | x
c1ccc(-c2cc3nc(NCc4cccs4)ccn3n2)cc1 | x | 0.5 | 10.1* | 0.7 | 7.8* | 12.2* | 16.1* | 8.1* | 1.6 | 6.6*
O=C(O)c1cc(-c2cccc3ccccc23)nc2ccccc12 | 0.0 | -3.4 | 4.6 | -0.6 | -0.1 | -0.2 | x | x | x | x
SMILES | DAX1 inh-1 | SMARCA2 activ | hcDAF12 agonist | ssDAF-12 act | DAX1 inh-2 | hgDAF-12 ag | DAX1 inh confirm | SF1 mutant ctr | LXR ag | hcDAF12 ag | others
CN1CCc2c(c3ccccc3n2Cc2ccccc2)C1 | 0.1 | -1.7 | 2.2 | -0.8 | 1.2 | 1.9 | x | x | x | x | SMARCA2 act conf=-2.0;GAL4-VP16 Luc=1.6
CCN(CC(=O)Nc1ccc(NC(C)=O)cc1)S(=O)(=O)/C=C/c1ccccc1 | -0.2 | 0.8 | -0.6 | -1.2 | -1.6 | -3.4 | x | x | x | x
C[C@H]1COc2cc(N3CCCCC3)ccc2S(=O)(=O)N1 | x | -4.0 | 0.8 | -0.7 | -0.2 | 3.0 | x | x | x | x
COc1ccc(-c2cc3c(nn2)-c2ccccc2C3=O)cc1 | 1.1 | 11.3* | 9.4* | 2.4* | 4.5* | 12.2* | -1.5 | -3.0 | 0.3 | 1.5 | SMARCA2 act conf=8.7*;GAL4-VP16 Luc=5.2*
CN(C(=O)c1ccco1)c1nc2c(s1)CCCC2 | 0.6 | 0.9 | 8.6* | 1.6* | 5.1* | 12.1* | 15.8* | 6.4* | 1.0 | 8.3*
COc1ccc(Cc2c(-c3cccc(Br)c3)nc3cc(C)c(Br)c(C)n23)c(C)c1 | x | 0.1 | 4.5 | 0.5 | -2.3 | -6.7 | x | x | x | x
O=C(CCN1C(=O)C2CCCCC2C1=O)Nc1nc2ccc(F)cc2s1 (configuration not stated) | 1.7 | 0.8 | 6.9* | 0.8 | 4.7* | 8.9 | 13.1* | 3.5* | 2.0 | 15.3*
